Compound activity: PubChem BioAssay, several laboratories
GASC-1 inh – human JMJD2C demethylase inhibition; inhibition, % at 2.35 µM; GST-JMJD2C(1-420) H3K9me3 demethylation, DELFIA europium; AID 2099; hit rate 0.069% among 330,000;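 active means more than half of a compound's replicate wells show inhibition beyond 50%, single wells judged on their own value; inconclusive means some, but no more than half, of replicates pass 50% inhibition; inactive means no replicate passes 50% inhibition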;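 further: signal counts dimethyl H3K9 product captured on neutravidin plate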
Target sequence (Q9H3R0 1-420 limits assumed): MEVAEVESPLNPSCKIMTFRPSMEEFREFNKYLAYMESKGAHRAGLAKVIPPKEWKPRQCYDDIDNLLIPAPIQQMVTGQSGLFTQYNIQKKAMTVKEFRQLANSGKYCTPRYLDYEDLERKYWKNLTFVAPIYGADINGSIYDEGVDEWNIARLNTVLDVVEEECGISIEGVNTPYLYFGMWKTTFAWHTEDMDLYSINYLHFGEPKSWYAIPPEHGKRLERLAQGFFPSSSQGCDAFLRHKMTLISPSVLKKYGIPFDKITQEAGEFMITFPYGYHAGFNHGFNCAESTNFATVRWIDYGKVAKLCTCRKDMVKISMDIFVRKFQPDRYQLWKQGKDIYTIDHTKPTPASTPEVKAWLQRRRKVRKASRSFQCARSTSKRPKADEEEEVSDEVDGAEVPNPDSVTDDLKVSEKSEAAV
Exocytosis inh – lytic granule exocytosis inhibition. TALL-104 LAMP-1 surface exposure, flow cytometry; cells stimulated with thapsigargin and PMA. inhibition, % at 10 µM. hit rate 0.66% among 360,000. AID 651702;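 active means inhibition above about 55%, limit read from the data; inconclusive means no clear call, values can overlap the other calls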
SMARCA2 act – increases SMARCA2 function in MMTV reporter cells | MG213 cells, MMTV-luciferase reporter, dexamethasone, overnight | activation, % at 9.1 µM | hit rate 1% among 370,000; in the data active means activation above about 7.8%
beta cell repl – inducers of beta-cell replication in MIN6 cells; MIN6 cells proliferation, ATPlite luminescence, 48 h; cells starved in 0.2% serum; 100% = growth in 10% serum; proliferation, % at 10 µM; hit rate 0.29% among 330,000; AID 2380;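 active means compounds whose signal lies at least 3.5 SD above the mean of all wells on their plate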
ALR inh – blocks human ALR sulfhydryl oxidase activity. inhibition, % (concentration not given with the values). P55789. hit rate 3.8% among 290,000. AID 485317. purified ALR, DTT oxidation, H2O2 HRP-luminol luminescence;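 active means mean replicate inhibition above about 79%, with every replicate also reaching it, limit read from the data; inconclusive means only one of the two criteria met; inactive means mean below limit and not every replicate reaching it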
Target sequence (P55789 whole entry, looked up): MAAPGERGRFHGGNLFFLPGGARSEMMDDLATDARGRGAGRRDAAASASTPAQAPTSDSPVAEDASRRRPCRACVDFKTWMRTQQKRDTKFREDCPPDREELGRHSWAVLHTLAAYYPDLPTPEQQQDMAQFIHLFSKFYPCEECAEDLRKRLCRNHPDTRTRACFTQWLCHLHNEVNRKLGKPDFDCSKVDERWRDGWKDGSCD
M18AAP inhibitor – PfM18AAP enzyme inhibition; recombinant PfM18AAP, H-Glu-NHMec fluorogenic cleavage; inhibition, % at 7.35 µM; hit rate 1.2% among 290,000; AID 1822;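 active means inhibition above the campaign mean inhibition over all tested compounds plus 3 SD, cut at about 28% in these data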
Numbers stand for hits. An excerpt weighted towards active compounds, which were near 5.4% of everything screened.

For Cc1ccc(OC(=O)N(C)C[C@H]2OCc3cnnn3CCCC(=O)N([C@H](C)CO)C[C@H]2C)cc1 the results were SMARCA2 act inactive.
For C=CCN1C(=O)/C(=C/c2cccs2)C(=O)NC1=S the results were GASC-1 inh inactive, Exocytosis inh inactive, SMARCA2 act inactive, ALR inh 96 and M18AAP inhibitor inactive.
`CC1=NCCc2c1[nH]c1cc(O)ccc21` gave Exocytosis inh inactive, SMARCA2 act inactive, beta cell repl inactive and ALR inh 99.
For C1=C(c2ccccc2)CCNC1 the results were GASC-1 inh inactive, Exocytosis inh inactive, SMARCA2 act inactive, beta cell repl inactive, ALR inh inactive and M18AAP inhibitor inactive.
`O=C1CC(c2cccnc2)=NN1c1ccc(Cl)cc1Cl` gave GASC-1 inh inactive, Exocytosis inh inactive, SMARCA2 act inactive, beta cell repl inactive, ALR inh inactive and M18AAP inhibitor inactive.
CC(=O)Nc1ccccc1OP1(=O)COc2ccccc2OC1 was read as GASC-1 inh inactive, Exocytosis inh inactive, SMARCA2 act inactive, beta cell repl inactive, ALR inh 81 and M18AAP inhibitor inactive.
For Cc1cc(C)cc(N2C(=O)NC(=O)/C(=C\c3cccn3-c3ccc(Cl)cc3)C2=O)c1 the results were GASC-1 inh inactive, Exocytosis inh inactive, SMARCA2 act inactive, beta cell repl inactive, ALR inh 98 and M18AAP inhibitor inactive.
Screening Cc1cc(C)n(-c2ccc(NN=C(C#N)C#N)cc2)n1 returned GASC-1 inh inactive, Exocytosis inh inactive, SMARCA2 act inactive, beta cell repl inactive, ALR inh 98 and M18AAP inhibitor inactive.
For COC(=O)C1(N(C)c2ccccc2)CCN(Cc2ccccc2)CC1 the results were SMARCA2 act inactive.
`Cc1nn(Cc2ccccc2)c(C)c1C=C1C(=O)NC(=O)NC1=O` gave GASC-1 inh inactive, Exocytosis inh inactive, SMARCA2 act inactive, beta cell repl inactive, ALR inh 95 and M18AAP inhibitor inactive.
`O=C1NC(=S)N(Cc2ccco2)C(=O)/C1=C\c1cccs1` gave M18AAP inhibitor inactive.
For CCn1c(O)c(/C=N/NC(=O)c2ccccc2)c(=O)[nH]c1=S the results were GASC-1 inh inactive, Exocytosis inh inactive, SMARCA2 act inactive, beta cell repl inactive, ALR inh inactive and M18AAP inhibitor inactive.
`Oc1ccc(C2=CCNCC2)cc1O` gave GASC-1 inh inactive, Exocytosis inh inactive, SMARCA2 act inactive, beta cell repl inactive and ALR inh 99.
`COc1ccccc1-c1cc(NC(C)=O)c2ncc(-c3ccccc3)n2c1` gave Exocytosis inh inactive and SMARCA2 act inactive.
N#CC(C#N)=NNc1ccc(-n2ccc(C(F)(F)F)n2)cc1 was read as GASC-1 inh inactive, Exocytosis inh inactive, SMARCA2 act inactive, beta cell repl inactive, ALR inh inactive and M18AAP inhibitor inactive.
`CC1CC(OP(O)(=S)c2ccc(N(C)C)cc2NC(=O)c2cccs2)CC(C)(C)C1` (stereo not given) gave GASC-1 inh inactive, Exocytosis inh inactive, SMARCA2 act inactive, beta cell repl inactive, ALR inh 99 and M18AAP inhibitor inactive.
O=C(NC1CC1)c1cn(Cc2ccccc2)nc1-c1ccccc1 was read as Exocytosis inh inactive, SMARCA2 act inactive and beta cell repl inactive.
`CCCCC/C(=N\O)c1c[nH]c2ccccc12` gave GASC-1 inh inactive, Exocytosis inh inactive, SMARCA2 act inactive, beta cell repl inactive, ALR inh inactive and M18AAP inhibitor inactive.
Screening CN1Cc2cccnc2N(C)Cc2cc(Cl)ccc21 returned GASC-1 inh inactive, Exocytosis inh inactive, SMARCA2 act inactive, beta cell repl inactive, ALR inh 99 and M18AAP inhibitor inactive.
For O=C(O)CCn1cc(C=C2C(=O)NC(=S)NC2=O)c(-c2ccccc2)n1 the results were GASC-1 inh inactive, Exocytosis inh inactive, SMARCA2 act inactive, beta cell repl inactive, ALR inh 87 and M18AAP inhibitor inactive.
For O=C1CC[C@@]2(O)[C@H]3Cc4ccc(O)c5c4[C@@]2(CCN3CC2CC2)C1O5 (stereo not given in full) the results were SMARCA2 act inactive.
`O=C(NCCN1CCC2(CC1)C(=O)NCN2c1ccccc1)C(c1ccccc1)c1ccccc1` gave SMARCA2 act inactive.
Screening CC(C)C(CN1CCC(C)(c2cccc(O)c2)[C@@H](C)C1)NC(=O)C1Cc2ccc(O)cc2CN1 (stereo not given in full) returned SMARCA2 act inactive.
Screening Nc1ccc(Br)cc1 returned Exocytosis inh inactive and SMARCA2 act inactive.
For O=c1c2ccccc2[nH]c(=S)n1-c1ccc2c(c1)OCO2 the results were GASC-1 inh inactive, Exocytosis inh inactive, SMARCA2 act inactive, beta cell repl inactive, ALR inh inactive and M18AAP inhibitor inactive.
Screening CN(C)c1ccc(/C=C2/C(=O)NC(=O)N(Cc3ccco3)C2=O)cc1 returned GASC-1 inh inactive, Exocytosis inh inactive, SMARCA2 act inactive, beta cell repl inactive, ALR inh inactive and M18AAP inhibitor inactive.
For COc1cc(/C=C/[N+](=O)[O-])ccc1O the results were GASC-1 inh inactive, Exocytosis inh inactive, SMARCA2 act inactive, beta cell repl inactive, ALR inh inactive and M18AAP inhibitor 29.
Screening COc1ccc2[nH]cc(C3=CCNCC3)c2c1 returned GASC-1 inh inactive, beta cell repl inactive and ALR inh 97.
Cc1ccc(C(=O)NCCN2CCC3(CC2)C(=O)NCN3c2ccccc2)cc1 was read as SMARCA2 act inactive.
O=C1NC(=O)N(c2ccccc2F)C(=O)/C1=C/c1ccc(Sc2nc3ccccc3[nH]2)o1 was read as GASC-1 inh inactive, Exocytosis inh inactive, SMARCA2 act inactive, ALR inh 98 and M18AAP inhibitor inactive.
For Clc1cccc(Cl)c1CN1CCN(c2ccccc2)CC1 the results were GASC-1 inh inactive, Exocytosis inh inactive, SMARCA2 act inactive, beta cell repl inactive, ALR inh inactive and M18AAP inhibitor inactive.
COc1cc2c(c(OC)c1OC)-c1ccc(SC)c(=O)cc1C(N)CC2 (stereo not given) was read as Exocytosis inh inactive and SMARCA2 act inactive.
`CCN(CC)c1ccc(/C=C/[N+](=O)[O-])cc1` gave GASC-1 inh inactive, Exocytosis inh 71, SMARCA2 act inactive, beta cell repl inactive, ALR inh 99 and M18AAP inhibitor inactive.
For Clc1ccccc1CN1CCN(c2cccc3[nH]ccc23)CC1 the results were GASC-1 inh inactive, Exocytosis inh inactive, beta cell repl inactive, ALR inh 97 and M18AAP inhibitor inactive.
For COc1ccc2c3c([nH]c2c1)C(C)=NCC3 the results were GASC-1 inh inconclusive, Exocytosis inh inactive, SMARCA2 act inactive, beta cell repl inactive, ALR inh inactive and M18AAP inhibitor inactive.
N=c1c2c(-c3ccccc3)c(-c3ccccc3)n(Cc3ccccc3)c2ncn1C1CCC(O)CC1 (stereo not given) was read as SMARCA2 act inactive.
CCOc1ccc(-n2c(O)c(C=Nc3ccc(N(CC)CC)cc3)c(=O)[nH]c2=O)cc1 was read as GASC-1 inh inactive, Exocytosis inh inactive, SMARCA2 act inactive, beta cell repl inactive, ALR inh inactive and M18AAP inhibitor inactive.
For c1ccc2c(CN3CCCCCCC3)c[nH]c2c1 the results were GASC-1 inh inactive, Exocytosis inh inactive, SMARCA2 act inactive, beta cell repl inactive, ALR inh inactive and M18AAP inhibitor inactive.
